A word on the AC50: it is the midpoint of the concentration-response curve, whichever way the signal moves.

In all, about 2,400 compounds went through this assay and about 20 (0.8%) were called active. What follows is part of a selection rich in actives, with near analogues and random picks from the rest. A number with no mark means an inactive call.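 The calls were made as follows: active = AC50 no more than ten times the highest tested concentration, or full inhibition at every dose giving a flat fit (cut at about 30 µM in these data); inconclusive = flat fit with activity between 30% and 70%, or poor-quality invalid fit; inactive = AC50 more than ten times the top tested dose.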

The nature of the experiment: luciferase-based ADP detection interference – biochemical, luminescence, cell-free, homogeneous, artefact control for GSK-3a inhibitor project, dose response (AID 463205).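 Also: kinase-free counter-screen against the ADP-Glo detection reagents only; potency is for inhibitors that reduce the luminescence signal.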 The note with it: Cell-free ADP-Glo detection reagents, 5 uM ADP. (In general: ADP-Glo turns the ADP formed in a reaction into a luminescent signal.)
`Cc1cccc(C(=O)O/N=C(\N)c2cccc([N+](=O)[O-])c2)c1`: the AC50 was over 30 µM. To `COc1ccc(CCn2cnc(=O)c(C#N)c2C)cc1OC` belongs over 30 µM. Take `Cc1occc1C(=O)N/N=C/c1ccc(N(C)C)cc1`: the AC50 was 28.1 µM (active).

Consider `CCOC(=O)c1c(NC(=O)CN2C(=O)NC3(CCCCC3C)C2=O)sc(C)c1CC` (stereo not drawn), for which the AC50 was over 30 µM. To `CCOC(=O)N1CCc2c(sc3[nH]c(=S)[nH]c(=S)c23)C1` belongs over 30 µM. Under `CC(OC(=O)Cc1c[nH]c2ccccc12)C(=O)c1ccccc1` (stereo not drawn) stands over 30 µM. To `NCCNc1ccc([N+](=O)[O-])c(NC2CC2)c1` belongs over 30 µM.

With `O=C(c1ccc2c3n(nc2c1)-c1ccccc1CO3)N1CCOCC1`, the AC50 is 22.5 µM (active). Regarding `CC(=O)Nc1cccc(-c2csc(Nc3ccc(C)cn3)n2)c1`, the AC50 is over 30 µM. Under `COc1cc(/C=N/NC(=O)c2ccoc2C)ccc1O` stands over 30 µM. To `COc1ccc(NC(=O)CN(C)C2CCCCC2)c([N+](=O)[O-])c1` belongs over 30 µM. To `CCCC1=C(C(=O)OCC)C(c2ccc(N(C)C)cc2)n2ncnc2N1` (stereo not drawn) belongs over 30 µM; to `O=C(O)CCSc1nnc(-c2ccncc2)n1-c1ccccc1`, over 30 µM; to `O=C(COC(=O)c1ccc(F)cc1F)Nc1ccc(Cl)cn1`, over 30 µM.

Consider `O=C1c2cnc3nc(SCc4ccccc4)nn3c2CC2c3ccccc3CCN12` (stereo not drawn), for which the AC50 was over 30 µM. To `COc1ccc(NC(=O)CSc2nnc(-c3cccc(O)c3)o2)cc1` belongs over 30 µM; to `Cc1cccc(C)c1OCC(O)CNC(C)c1ccccc1` (stereo not drawn), over 30 µM. On to `Cc1ccnc(NC(=O)Cn2c(=O)oc3cc(S(=O)(=O)N4CCCC4)ccc32)c1`, for which the AC50 is over 30 µM.

Regarding `O=C(CSc1nnc(-c2ccc(O)cc2)o1)Nc1ccccc1Br`, the AC50 is over 30 µM. To `CC(C)N=C(NC#N)SCc1ccc(F)cc1` belongs over 30 µM. Under `CCNc1nc(NCC)nc(C(=O)OCCO)n1` stands over 30 µM; under `CC(=NCCCn1ccnc1)c1c(O)n(Cc2ccccc2)c(=O)[nH]c1=O`, over 30 µM; under `Clc1cccc(/C=N/Nc2ncnc3ccccc23)c1`, over 30 µM. To `COc1ccccc1OCC(=O)Nc1sc2c(c1C(N)=O)CCC2` belongs over 30 µM; to `Cc1ccc2c(c1)COc1c3ccc(C(=O)N4CCOCC4)cc3nn1-2`, over 30 µM; to `C=CCNc1nc(N)c(C(=O)Nc2cc(C)on2)s1`, over 30 µM. For `COC1(OC)N=C(N)C2(C#N)C(c3ccc4c(c3)OCO4)C12C#N` (stereo not drawn), the AC50 is over 30 µM.

Consider `CN(C)c1ccc(/C=N/NC(=O)c2ccccc2Cl)cc1`, for which the AC50 was over 30 µM. Under `C=CC(=O)Nc1sc2c(c1C(N)=O)CCCC2` stands over 30 µM. To `Nc1nccnc1C(=O)N/N=C/c1ccco1` belongs over 30 µM; to `Cc1ccc(-c2cn3cccnc3n2)cc1NC(=O)c1cccs1`, over 30 µM. Under `N#Cc1sc2nc3c(c(-c4ccco4)c2c1N)CCCC3` stands over 30 µM; under `O=C(N/N=C/c1cccnc1)c1cc2c(ccc3ccccc32)o1`, over 30 µM.

As to `COc1ccccc1N1CCN(C(=O)c2cc(-c3ccccc3)on2)CC1`, the AC50 was over 30 µM. Under `Cn1c(=O)c2[nH]c(N3CCOCC3)nc2n(-c2ccccc2)c1=O` stands over 30 µM. Under `CC(C)c1c(C(=O)N/N=C/c2ccncc2)nnn1-c1nonc1N` stands over 30 µM. As for `COc1ccc(O)c(-c2nc(N)nc(N)n2)c1`, the AC50 was over 30 µM. To `N#Cc1c2c(c(NCc3ccco3)n3c1nc1ccccc13)CCC2` belongs over 30 µM.

Turning to `CCn1c(C)nc2cc(-c3nc4n(n3)Cc3ccccc3-4)ccc21`, the AC50 is 24.3 µM (active). As for `Cc1nc(N2CCOCC2)nc(N2CCCCC2)c1[N+](=O)[O-]`, the AC50 is over 30 µM. On to `COc1ccc(/C=C/c2nc(N)nc(-c3ccccc3O)n2)cc1OC`, for which the AC50 is over 30 µM. To `COc1cccc(/C=N/n2nnnc2N)c1OCC#N` belongs over 30 µM.

Consider `CCn1c2ccccc2c2nnc(SCC(N)=O)nc21`, for which the AC50 is over 30 µM. With `CCc1c(C)c(C#N)c2nc3ccccc3n2c1NC`, the AC50 was over 30 µM. Take `CN(C)c1ccc(Nc2nc(N)c3ccccc3n2)cc1`: the AC50 was 22.8 µM (active). Regarding `CC(=O)c1cccc(NC(=S)NC(=O)CC(C)C)c1`, the AC50 is over 30 µM. Regarding `CCCCCCCCCCCCCCCC[N+](C)(C)CC`, the AC50 is over 30 µM.

On to `C=CCSc1ncnc2c1oc1nc3c(cc12)COC(C)(C)C3`, for which the AC50 was over 30 µM.

`O=C(CSc1nnc(-c2ccncc2)s1)Nc1ccccc1`: the AC50 is over 30 µM. To `CCNc1cc(N2CCCC2)ccc1[N+](=O)[O-]` belongs over 30 µM.

As for `NC(=O)c1ccsc1NC(=O)C1CC1`, the AC50 was over 30 µM. To `COc1ccc(NC(=O)Nc2ccc(F)cc2F)c(C)c1` belongs over 30 µM. Under `O=C(c1ccc(Cl)cc1)c1cnc(Nc2ccccc2)s1` stands over 30 µM; under `Cc1cc(=O)[nH]c2cc(O)ccc12`, over 30 µM.

In the case of `C(=N\Nc1ncnc2sc3c(c12)CCC3)/c1ccncc1`, the AC50 was over 30 µM.

For `COc1ccc(C(=O)NNC(=O)c2ccccn2)cc1`, the half-maximal activity concentration (AC50) is 14.9 µM (active).

As to `CC(C)=CC(=O)NCc1c(Cl)cccc1-n1cccc1`, the AC50 is over 30 µM. To `O=S(=O)(c1cccc(NC(=S)NCc2ccco2)c1)N1CCOCC1` belongs over 30 µM; to `CCOC(=O)c1[nH]c2c(c1C)C(=O)CC(c1ccc(OC)c(OC)c1)C2` (stereo not drawn), over 30 µM; to `Fc1ccc(-c2nc3n(n2)Cc2ccccc2-3)cc1`, over 30 µM.

For the compound `Cc1ccc(-c2nc3n(n2)Cc2ccccc2-3)cc1`, the AC50 is over 30 µM. Consider `O=C(Nc1cccc(Cl)c1N1CCOCC1)c1ccc(Br)o1`, for which the AC50 was over 30 µM. To `CC(=O)c1sc(NC(=O)CN2C(=O)NC3(CCCC3)C2=O)nc1-c1ccccc1` belongs over 30 µM.

Values taken from PubChem BioAssay AID463205 (Broad Institute, 2010).
